Screening data (PubChem)
Rows were chosen to be rich in hits. Some 21% of all compounds tested hit in one or more screens of this group.
MRP reversal: reverses drug resistance mediated by MRP; differential viability (reversal), % at 10 µM; H69AR cells + 2 uM doxorubicin, CellTiter-Glo, 72 h; AID 602; hit rate 0.04% among 85,000;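 active = viability drop by adding the cancer drug above about 55%, with treated viability meeting a 40% cutoff, limit read from the data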;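 note: viability without doxorubicin minus viability with 2 µM doxorubicin for each compound; larger differential means the compound sensitizes cells more to doxorubicin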
CYP2C9 inhib: human CYP2C9 inhibition; CYP2C9 Supersomes, luciferin-H conversion, luminescence; AID 777; inhibition, % at 5 µM; hit rate 20% among 96,000;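 active = blocking of liver enzyme CYP2C9 beyond about 50% at 5 µM, limit read from the data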
CYP2C19 inhib: human CYP2C19 inhibition; CYP2C19 Supersomes, luciferin-H EGE luminescence, 30 min; inhibition, % at 5 µM; hit rate 21% among 96,000; AID 778; P33261;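 active = CYP2C19 inhibition above a set limit at 5 µM in the primary screen, cut at about 50% in these data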;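 note: plate controls were negative control wells for no effect and 2.5 mM tranylcypromine positive control for full effect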
Target sequence (P33261 whole entry, looked up): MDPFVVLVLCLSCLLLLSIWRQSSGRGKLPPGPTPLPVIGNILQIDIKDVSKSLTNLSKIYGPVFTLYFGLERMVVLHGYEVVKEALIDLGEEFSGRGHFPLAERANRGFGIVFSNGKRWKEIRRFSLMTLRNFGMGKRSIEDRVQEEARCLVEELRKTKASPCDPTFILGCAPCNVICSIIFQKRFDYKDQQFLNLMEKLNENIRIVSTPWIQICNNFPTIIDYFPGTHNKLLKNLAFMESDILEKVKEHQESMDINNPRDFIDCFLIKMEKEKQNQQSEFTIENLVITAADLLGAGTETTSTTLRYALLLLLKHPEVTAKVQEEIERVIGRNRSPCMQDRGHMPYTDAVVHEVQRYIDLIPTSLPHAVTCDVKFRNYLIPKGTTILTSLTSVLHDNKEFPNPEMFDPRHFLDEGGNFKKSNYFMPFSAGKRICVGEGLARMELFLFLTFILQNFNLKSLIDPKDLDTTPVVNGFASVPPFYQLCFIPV
MRP-1 activ: activators of MRP-1; H69AR cells + doxorubicin, viability rescue, CellTiter-Glo; AID 799; viability increase, % at 10 µM; hit rate 0.61% among 140,000;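 active = viability gain under doxorubicin at or above a set limit, the compound median plus 3 SD, cut at about 4.7% in these data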;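 note: MRP-1 overexpressing cells given doxorubicin 25 µM after compound pretreatment; 18-22 h compound pretreatment then 72 h with doxorubicin before readout; 0% = doxorubicin-only wells and 100% = vehicle-treated cells without doxorubicin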
CYP2C9 activ: CYP2C9 (human) activation; hit rate 1.4% among 96,000; recombinant CYP2C9, luciferin-H conversion, luminescence; active compounds read high; factor 1 = untreated enzyme, 0 = blocked; AID 1024; activation factor at 5 µM; P11712;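 active = activation factor of 2 or more for CYP2C9 at a 5 µM dose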;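 note: 0 = sulfaphenazole-blocked wells and 1 = vehicle-only wells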
CYP2C19 activ: activators of human cytochrome P450 2C19. recombinant CYP2C19, luciferin-H EGE luminescence; active compounds read high; 0 = fully inhibited enzyme, 1 = untreated enzyme. activation factor at 5 µM. 96,000 tested, under 10 active;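 active = activation factor of at least 2 at 5 µM in the primary screen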;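 note: 0 = wells with 2.5 mM tranylcypromine and 1 = vehicle-only wells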
Starred values were filed as active, the others as inactive; / = not tested or not shown.

SMILES	MRP reversal	CYP2C9 inhib	CYP2C19 inhib	MRP-1 activ	CYP2C9 activ	CYP2C19 activ
O=S(=O)(Cc1cc(-c2ccc(Cl)cc2)no1)c1ccccc1	/	17	39	-2	0.8	0.6
Cc1cc(NC(=O)CSc2nc3ccccc3c(=O)n2CCCC(=O)NCc2ccco2)n[nH]1	3	71*	84*	-3	0.3	0.2
CC(C)(C)c1[nH]nc2c1C(Cc1ccccc1)C(C#N)=C(N)O2 (configuration not stated)	/	59*	73*	0	0.4	0.3
COc1ccc(C2CC(=O)C3=C(C2)NC(C)=C(C#N)C3c2ccc(N(C)C)cc2)cc1 (configuration not stated)	20	87*	64*	-1	0.1	0.4
C=CCn1c(SCCOc2ccc(OC)cc2)nnc1C(CO)NC(=O)c1ccc(OC)cc1 (configuration not stated)	28	88*	46	1	0.1	0.5
O=C(N1CCOCC1)C(F)(F)C(F)(F)C(F)(F)C(F)(F)C(=O)N1CCOCC1	-9	-5	1	-2	1.1	1
COc1ccccc1NC(=O)N1CCN(c2ccc(F)cc2)CC1	24	/	/	2	/	/
CCNS(=O)(=O)c1ccc(NC(=O)Cn2nc(C(F)(F)F)cc2C)cc1	-8	57*	-17	0	0.4	1.2
C[C@H]1CC[C@H]2C(=O)N[C@H](Cc3ccccc3)C(=O)N2[C@@H]1c1ccccc1	/	/	/	-2	/	/
O=C(NCc1cccs1)c1cc(C2CC2)on1	-6	6	45	0	0.9	0.5
CCOC(=O)CCN(Cc1cccs1)S(=O)(=O)c1ccc(Cl)cc1	/	43	68*	0	0.6	0.3
CC(C)C(=O)Nc1ccccc1N1CCN(C(=O)c2ccccc2)CC1	16	63*	68*	-2	0.4	0.3
CCC(C)(C)n1nnnc1C(c1cc2ccc(OC)cc2[nH]c1=O)N1CCN(C2CCCCC2)CC1 (configuration not stated)	-9	6	-3	-3	0.9	1
COc1ccc(OC)c(-n2c(SC)nnc2-c2c[nH]c3ccccc23)c1	32	68*	78*	-4	0.3	0.2
CCOC(=O)CNc1c(-c2ccc(Cl)cc2)nc2cnccn12	10	74*	89*	1	0.3	0.1
CCCN(CC1CC1)C(=O)COC(=O)c1[nH]c(C)c(C(=O)OCC)c1C	5	44	60*	0	0.6	0.4
Cc1ccc(S(=O)(=O)NC(CC(=O)n2nc(C)cc2C)c2ccccc2)cc1 (configuration not stated)	/	94*	100*	-1	0.1	0
Nc1nc(CN2CCN(c3ccc(F)cc3)CC2)nc(N2CCCc3ccccc32)n1	-21	53*	60*	-3	0.5	0.4
CCOc1ccc(C(=O)Nc2cc(-c3nc4ccccc4[nH]3)ccc2C)cc1[N+](=O)[O-]	/	65*	82*	-4	0.4	0.2
Cc1ccccc1Cn1cnc2c([N+](=O)[O-])c(C)c(C)cc21	/	39	46	-4	0.6	0.5
Cc1ccc(NC(=S)NN2CCN(C)CC2)cc1	/	/	/	1	/	/
CCCCn1c(SCC(=O)Nc2cc(C)[nH]n2)nc2ccsc2c1=O	-4	72*	28	-3	0.3	0.7
CC(C)(C)n1nnnc1C(c1ccc(C#N)cc1)N1CCCC2(CCCCC2)C1 (configuration not stated)	8	21	-6	-4	0.8	1.1
O=C(Cn1c(SCC(=O)N2CCCc3ccccc32)nc2ccccc21)N1CCCC1	1	/	/	-2	/	/
COc1ccc2[nH]c(C)c(CCN(Cc3cccs3)C(=S)Nc3ccccc3)c2c1	-3	86*	50*	-4	0.1	0.5
CCOC(=O)Cc1nnc2c(Nc3ccc(Cl)cc3)nc3nonc3n12	-4	16	2	-6	0.8	1
Fc1ccc(CSc2nc3ncc(Br)cc3[nH]2)cc1	-5	21	55*	0	0.8	0.5
Cn1c(=O)n(CCN2CCOCC2)c(=O)c2c1nc1n2CCN1c1ccccc1	-1	/	/	/	/	/
